Seven compounds from PubChem BioAssay (Tox21) can be followed below.

Values joined by “and” are separate entries in the source; they are usually repeats but may differ in a detail not shown here. Equal values may be shown once. Results filed as inconclusive are left out. A structure can be active in one record and inactive in another. Active and inactive are the calls of the source. Unless noted, calls come from the whole dose curve; as a rule, active = well fitted curve in the direction sought with a large enough effect in the repeat runs; inconclusive = weak or mixed curves; inactive = no such curve, though single readings can be large; an effect the other way counts as inactive or inconclusive.

Assay [1] deals with Thyrotropin receptor (Homo sapiens) (UniProt P16473). Put plainly: qHTS assay to identify small molecule agonists of the thyroid stimulating hormone receptor (TSHR) signaling pathway (AID 1224843; calls by dose curve; note: nearly all actives have a fitted effect of over 45% in size). The method in brief: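 A cell-based cAMP HTRF format was run in TSHR-transfected HEK293 cells, 800 per well. Treatment: 30 min, room temperature. Detection: 1 h with labelled cAMP and anti-cAMP cryptate. Concentration-response over 15 points, three replicates.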
Sequence of Thyrotropin receptor (Homo sapiens) (P16473 whole entry, looked up): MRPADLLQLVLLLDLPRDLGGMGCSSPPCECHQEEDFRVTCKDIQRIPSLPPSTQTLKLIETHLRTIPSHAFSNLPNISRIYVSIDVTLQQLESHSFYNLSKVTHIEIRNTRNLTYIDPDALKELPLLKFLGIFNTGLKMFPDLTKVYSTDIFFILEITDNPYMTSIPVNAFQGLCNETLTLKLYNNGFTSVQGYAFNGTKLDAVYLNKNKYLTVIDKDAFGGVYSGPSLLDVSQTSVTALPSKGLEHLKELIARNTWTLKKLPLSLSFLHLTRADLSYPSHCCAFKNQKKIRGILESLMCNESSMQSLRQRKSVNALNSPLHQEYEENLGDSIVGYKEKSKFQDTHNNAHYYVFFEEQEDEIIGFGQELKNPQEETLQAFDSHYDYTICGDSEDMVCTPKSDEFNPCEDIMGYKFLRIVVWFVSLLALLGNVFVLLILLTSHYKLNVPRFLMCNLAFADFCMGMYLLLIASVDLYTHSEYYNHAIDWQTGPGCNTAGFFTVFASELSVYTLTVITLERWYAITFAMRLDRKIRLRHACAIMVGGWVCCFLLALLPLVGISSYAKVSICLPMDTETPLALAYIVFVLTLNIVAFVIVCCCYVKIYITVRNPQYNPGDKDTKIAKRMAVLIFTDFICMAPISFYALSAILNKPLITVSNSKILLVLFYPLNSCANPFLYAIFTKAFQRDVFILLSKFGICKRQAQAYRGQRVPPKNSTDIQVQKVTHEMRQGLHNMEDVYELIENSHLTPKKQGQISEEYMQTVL

Assay [2] can be described thus: qHTS assay to identify small molecule agonists of H2AX (AID 1224845; active = well fitted activation curve with a large enough effect in the signal ratio in the repeat runs, not every such curve was filed as active; the % refers to the signal ratio). The method in brief:
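Phospho-H2AX Ser139 measured by HTRF (ex 320 nm; em 665 and 620 nm) after 24 hr antibody incubation. Compounds, 15 concentrations, 0.76% DMSO, were applied to CHO-K1 cells for 3hr at 37C before lysis.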

The nature of assay [3]: qHTS assay to identify small molecule agonists of the hypoxia (HIF-1) signaling pathway (AID 1224846; active = well fitted activation curve with a large enough effect in the signal ratio in the repeat runs, not every such curve was filed as active; the % refers to the signal ratio). The method in brief: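 ME-180 HRE-bla reporter cells; compounds in DMSO, 17 h at 37C; read-out beta-lactamase via CCF4-AM FRET.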
(In general: qHTS replaces the single test concentration by a dilution series.)

A short description of assay [4]: qHTS assay to identify small molecule antagonists of the estrogen related receptor (ERR) signaling pathway from Tox21 library (AID 1224848). Note: nearly all actives have a fitted effect of over 50% in size. The method in brief: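 ERR cell line, 2,000 cells/well. 6 h settle, then compound (DMSO) added; 18 h at 37 C; ONE-Glo luminescence after 30 min RT.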
A short description of assay [5]: qHTS assay to identify small molecule agonists of the estrogen related receptor (ERR) signaling pathway from Tox21 library (AID 1224849; calls by dose curve; note: nearly all actives have a fitted effect of over 15% in size). The conditions noted are these: ERR reporter cell line, ONE-Glo luciferase, 18 h; at 92.4 µM (top of the series). The method in brief:
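Luciferase activity in ERR pathway reporter cells served as the agonist readout; exposure lasted 18 h at 37 C, with ONE-Glo detection after 30 min at room temperature.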

A short description of assay [6]: qHTS RealTime-Glo MT Cell Viability Assay in HepG2 cells - 24 hour (AID 1224867). Note: nearly all actives have a fitted effect of over 50% in size. The method in brief:
(§1)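 Luminescence read-out: viable HepG2 cells reduce a prosubstrate to a NanoLuc substrate, giving a signal proportional to live cell number. Reads taken at 0, 8, 16, 24, 32 and 40 h of compound exposure at 37 C.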

Assay [7] in a line: qHTS RealTime-Glo MT Cell Viability Assay in HEK293 cells - 32 hour (AID 1224868). Note: nearly all actives have a fitted effect of over 50% in size. Note: potency is the fitted concentration of half-maximal effect. Summed up:
(§2)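 Nonlytic real-time viability readout: viable cells convert prosubstrate to NanoLuc substrate, giving luminescence proportional to live cell number. HEK293, 600 cells/well, compound added after 5 h, continuous culture at 37 C.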

A short description of assay [8]: A CellTox Green Cytotoxicity Assay to monitor cytotoxicity in HEK293 cells - 0 hour (AID 1224869). Note: nearly all actives have a fitted effect of over 50% in size. Summed up: (§3)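 Real-time, in one plate: 600 HEK293 cells/well with dead-cell DNA dye, pinned compound after 5 h, 37 C incubation over 40 h; viable cells give no appreciable fluorescence.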
Assay [9] can be described thus: qHTS RealTime-Glo MT Cell Viability Assay in HepG2 cells - 40 hour (AID 1224870). Note: nearly all actives have a fitted effect of over 50% in size. Summed up:
(§4)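 Real-time viability: cells seeded at 600 per well together with NanoLuc and cell-permeant prosubstrate, compounds added after 5 h incubation. Luminescence tracked at 0, 8, 16, 24, 32 and 40 h of exposure.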

A short description of assay [10]: qHTS RealTime-Glo MT Cell Viability Assay in HEK293 cells - 16 hour (AID 1224872). Summed up:
as §2

Assay [11] in a line: A CellTox Green Cytotoxicity Assay to monitor cytotoxicity in HEK293 cells - 24 hour (AID 1224875). Note: nearly all actives have a fitted effect of over 45% in size. The method in brief:
as §3

Assay [12] can be described thus: A CellTox Green Cytotoxicity Assay to monitor cytotoxicity in HepG2 cells - 16 hour (AID 1224876). Note: nearly all actives have a fitted effect of over 45% in size. The method in brief: (§5)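 Cytotoxicity was tracked as dead-cell DNA fluorescence in HepG2 cells treated with test compounds at 37 C; each time-point value comes from one kinetic series spanning 0, 8, 16, 24, 32 and 40 h.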
Assay [13] is described as follows: qHTS RealTime-Glo MT Cell Viability Assay in HepG2 cells - 32 hour (AID 1224877). Note: nearly all actives have a fitted effect of over 55% in size. The method in brief:
as §1

A short description of assay [14]: A CellTox Green Cytotoxicity Assay to monitor cytotoxicity in HepG2 cells - 24 hour (AID 1224878). Note: nearly all actives have a fitted effect of over 45% in size. The method in brief:
as §5

A short description of assay [15]: A CellTox Green Cytotoxicity Assay to monitor cytotoxicity in HepG2 cells - 40 hour (AID 1224879). Note: nearly all actives have a fitted effect of over 40% in size. Note: potency is the fitted concentration of half-maximal effect. Summed up:
as §5

Assay [16] is described as follows: qHTS assay to identify small molecule agonists of the hypoxia (HIF-1) signaling pathway - cell viability counter screen (AID 1224844; calls by dose curve; note: nearly all actives have a fitted effect of over 50% in size; note: potency is the fitted concentration of half-maximal effect). The method in brief: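 In this counter screen, HRE-bla ME-180 cell viability after 17 hrs of compound exposure at 37C was read by CellTiter-Glo luminescence, multiplexed with the beta-lactamase reporter measurement.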
The nature of assay [17]: A CellTox Green Cytotoxicity Assay to monitor cytotoxicity in HEK293 cells - 40 hour (AID 1224871). Note: nearly all actives have a fitted effect of over 45% in size. Note: potency is the fitted concentration of half-maximal effect. The method in brief: as §3
Assay [18] can be described thus: qHTS RealTime-Glo MT Cell Viability Assay in HepG2 cells - 8 hour (AID 1224873). Note: nearly all actives have a fitted effect of over 55% in size. The method in brief: as §4
Assay [19] can be described thus: qHTS RealTime-Glo MT Cell Viability Assay in HEK293 cells - 40 hour (AID 1224874). Note: nearly all actives have a fitted effect of over 50% in size. Conditions: RealTime-Glo luminescence; max response: stronger effect = lower value. Summed up:
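Kinetic, non-lysing viability readout. Seed HEK293 (600/well) with reagent, incubate 5 h at 37 C/5% CO2, pin 23 nL compound in DMSO, incubate at 37 C, read luminescence at 0, 8, 16, 24, 32, 40 h.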

The nature of assay [20]: qHTS assay to identify small molecule agonists of H2AX - cell viability counter screen (AID 1224847; calls by dose curve; note: top concentration of the series differs between compounds; nearly all actives have a fitted effect of over 30% in size). The method in brief: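 Quantitative HTS viability measurement: CHO-K1 wild-type cells in serum (10% FBS) medium, short 3 hr drug exposure at 37C with 0.76% DMSO, CellTiter-Glo luminescent detection.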
% is set by controls: 0 for no effect and ±100 for the full control effect.

For the compound `c1ccc(N=Nc2ccccc2)cc1`, the Potency result in assay [1], in [2], in assay [4], in assay [6], in assay [7] and in assay [8] was “inactive” throughout. The Potency result in assay [9], in assay [10], in assay [11], in assay [12], in assay [13] and in assay [14] was “inactive” in each case. In addition, in assay [15], the Potency result is “inactive”. The outcome in assay [3] was inactive. Also, the activity change, positive = activation in assay [5] was 2.72% (inactive) and 1.53% (inactive).
For the compound `CCc1cccc(CC)c1N(COC)C(=O)CCl`, the Potency result in [1], in [6], in assay [7], in assay [8], in [9] and in assay [17] was “inactive” each time. For the same compound, the Potency result in assay [10], in assay [11], in assay [12], in [13], in assay [14] and in [15] was “inactive” each time. Besides, the Potency in assay [16] was 47.4 µM (active). Further, the call in assay [3] was inactive.
For the compound `Oc1cc(Cl)ccc1Cl`, the Potency entry in assay [1], in assay [16], in [6], in [7], in assay [8] and in [9] was “inactive” throughout. The Potency result in assay [17], in assay [10], in assay [18], in [11], in assay [12] and in assay [13] was “inactive” in each case. Further, the Potency result in assay [14] and in assay [15] was “inactive” in each case. Further, the result in [3] was inactive. Further, the max response in assay [19] was -8.7% (inactive) and -0.256% (inactive).
As to `CCCCNC(=O)n1c(NC(=O)OC)nc2ccccc21`, the Potency result in assay [1], in assay [2], in assay [6], in assay [8], in [9] and in assay [10] was “inactive” each time. Also, the Potency result in assay [18], in assay [11], in assay [12], in [13] and in assay [14] was “inactive” in each case. The compound was classed as inactive in assay [3]. In assay [15], the Potency is 7.72 µM (active) and 11 µM (active).
As for `O=C(NC(=O)c1c(F)cccc1F)Nc1ccc(Cl)cc1`, the Potency result in assay [1], in [16], in assay [20], in assay [6], in [8] and in assay [9] was “inactive” each time. Further, the Potency result in assay [17], in assay [10], in assay [11], in assay [12], in [13] and in assay [14] was “inactive” throughout. Also, the Potency result in [15] was “inactive”. Moreover, in assay [3], the result was inactive.
As to `CC(C)Oc1cc(-n2nc(C(C)(C)C)oc2=O)c(Cl)cc1Cl`, the Potency entry in assay [1], in assay [16], in [6], in [8], in assay [9] and in assay [18] was “inactive” each time. For the same compound, the Potency entry in [12], in assay [13], in [14] and in assay [15] was “inactive” throughout. The outcome in assay [3] was inactive. Also, the Potency in [7] was 34.7 µM (active); in assay [17] it was 682 nM (active) and inactive.
`OCC(O)CO`: the Potency result in [1], in assay [2], in [20], in assay [4], in assay [6] and in assay [7] was “inactive” throughout. The Potency result in assay [8], in [9], in assay [17], in [10], in assay [11] and in assay [12] was “inactive” each time. Moreover, the Potency result in assay [13], in assay [14] and in assay [15] was “inactive” each time. The call in assay [3] was inactive. For the same compound, the activity change, positive = activation in [5] was 2.36% (inactive) and 0.0013% (inactive). In addition, the max response in assay [19] was -4.06% (inactive) and 6% (inactive).
